Shown are actives, neighbours in structure and some others; about 4.7% of the full set was active somewhere.
D1 PAM: Potentiators of Human D1 Dopamine Receptor: qHTS; potentiation, % at 10 µM; D(1A) dopamine receptor (Homo sapiens), P21728; 0.036% of 360,000 active; HEK293 TREx D1 cells, calcium flux, dopamine EC20 potentiation; AID 504651, 2011; in the data active = potentiation above about 30%; also: 0% is about no effect
Target sequence (P21728 whole entry, looked up): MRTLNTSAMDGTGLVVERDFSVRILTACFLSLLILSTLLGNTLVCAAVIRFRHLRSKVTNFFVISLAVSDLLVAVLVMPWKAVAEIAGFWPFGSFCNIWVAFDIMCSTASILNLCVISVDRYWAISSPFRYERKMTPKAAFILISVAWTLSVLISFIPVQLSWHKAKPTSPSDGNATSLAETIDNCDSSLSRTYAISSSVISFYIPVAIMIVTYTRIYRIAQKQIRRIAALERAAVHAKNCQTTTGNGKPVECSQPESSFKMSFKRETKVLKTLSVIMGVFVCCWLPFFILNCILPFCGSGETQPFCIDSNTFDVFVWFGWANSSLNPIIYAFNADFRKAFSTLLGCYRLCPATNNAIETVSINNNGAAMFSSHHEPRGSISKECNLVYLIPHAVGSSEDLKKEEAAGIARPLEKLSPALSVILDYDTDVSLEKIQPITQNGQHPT
TRHR agonist: qHTS for Small Molecule Agonists and Allosteric Enhancers of Human TRH Receptor: Primary Screen for Agonists. Thyrotropin-releasing hormone receptor (Homo sapiens), P34981. TRHR cells, calcium flux fluo-8, FDSS agonist mode. activation, % at 2 µM. 0.18% of 360,000 active; also: 0% is about no effect
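Fluo-8-loaded TRHR cells; 10 s baseline, compound added, kinetic Ca2+ fluorescence read 1/s, agonist mode.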
D1 ag: Allosteric Agonists of the Human D1 Dopamine Receptor: qHTS. D(1A) dopamine receptor (Homo sapiens), P21728. HEK293 T-REx D1 cells, calcium flux, agonist mode. activation, % at 2 µM. 1% of 360,000 active. AID 504660, 2011; also: 0% is about no effect
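Inducible HEK293 T-REx D1 cells, force-coupled to calcium signalling, were plated at 4000 cells/well with tetracycline and held overnight at 30 C. After no-wash calcium dye loading, compound-evoked calcium rise over 180 s flagged agonists.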
D1 antag: Antagonist of Human D 1 Dopamine Receptor: qHTS. HEK293 TREx D1 cells, calcium flux, dopamine EC80; active compounds read low. activity change, negative = inhibition, % at 10 µM. 3.2% of 360,000 active. AID 504652, 2011; in the data active = activity change below about -30%; also: % is scaled to controls: 0 for no effect and ±100 for the full control effect
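Using tetracycline-induced force-coupled D1 Hek293 cells and a calcium dye, signals were followed for 180 s after compound, then for 180 s after EC80 dopamine, to detect inhibitors.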
TRHR PAM: qHTS for Small Molecule Agonists and Allosteric Enhancers of Human TRH Receptor: Primary Screen for Enhancers; 0.66% of 360,000 active; Thyrotropin-releasing hormone receptor (Homo sapiens), P34981; AID 493056, 2011; TRHR cells, fluo-8 calcium fluorescence, EC20 TRH enhancement; enhancement, % at 2 µM; in the data active = enhancement above about 30%; also: 0% is about no effect
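TRHR-expressing cells loaded with fluo-8 calcium dye were read kinetically (ex 480/em 530) during compound addition, then stimulated with an EC20 of TRH (10 nM final). Enhancement of the Gq-mediated intracellular calcium response was scored.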
Numbers without * were called inactive; x = no result shown. Rule as the data show it, unless noted: active = activation above about 30%; inactive = the rest.

SMILES	D1 PAM	TRHR agonist	D1 ag	D1 antag	TRHR PAM
CCCCN(C(=O)c1oc2ccc(OCC)cc2c1C)c1c(N)n(CC(C)C)c(=O)[nH]c1=O	-16	0	0	-32*	-8
O=C(Nc1ccc(S(=O)(=O)N2CCCCC2)cc1)C1CC(=O)N(c2ccc(Cl)cc2)C1 (stereo unspecified)	5	0	7	0	5
CC(C)CCN1CCN(CCCc2ccccc2)CC1CCO (stereo unspecified)	-1	0	0	-4	5
O=C(Nc1cccc([N+](=O)[O-])c1)c1cc2ccccc2cc1O	-7	5	24	-42*	-3
CCOC(=O)C(CC)n1nc(C)c2c(C)n(-c3ccc(C)cc3)nc2c1=O (stereo unspecified)	-4	-2	5	-48*	0
COc1ccc2[nH]cc(CCNC(=O)COc3ccc4ccc(=O)oc4c3)c2c1	-4	1	3	-5	-8
C#CCNC(=O)C1=C[C@@H](c2ccc(Br)cc2)C[C@@H](OCc2ccc(CO)cc2)O1	-4	0	-5	-31*	-2
COc1cccc(N2CCN(c3ncnc4c3c(-c3ccccc3)cn4-c3ccc(F)cc3)CC2)c1	-1	0	1	14	-5
COc1ccc(C(=O)/C=C/C(=O)N(Cc2ccc(F)cc2)C(C(=O)NC2CCCCC2)c2ccncc2)c(O)c1 (stereo unspecified)	-9	0	0	-31*	15
CCN(CC)CCCNc1cc(C(F)(F)F)c(C#N)c2nc3ccccc3n12	-2	-1	46*	-1	-22
Cc1ccc(NC(=O)CCCSc2nc3ccccc3[nH]2)cc1	-1	-1	1	-33*	4
CCOc1ccc(C(=O)Nc2cccc(NC(=O)c3ccc(C(C)(C)C)cc3)c2)cc1Br	0	1	3	-9	1
Cc1ccc(OCCCC(=O)Nc2ccc(Br)cc2)cc1	-13	0	5	-67*	3
CCOC(=O)C1=C(COC(=O)COc2ccc(C(=O)CC)cc2)NC(=O)NC1C (stereo unspecified)	-3	0	9	-24	-1
O=C(NNC(=O)c1ccc2c(=O)n3c(nc2c1)CCC3)c1cccc(Cl)c1	-7	1	-3	-32*	1
Cc1cc(OCC(=O)Nc2ccc(S(=O)(=O)N3CCN(C)CC3)cc2)ccc1Br	-1	1	33*	-72*	-3
Cc1cc2c(s1)c1cnn(Cc3cc(F)c(F)c(F)c3)c(=O)c1n2C	4	0	1	-9	1
COc1ccc(N(C)C(=O)c2cc(S(=O)(=O)N3CCc4ccccc43)cn2C)c(OC)c1	-4	0	0	-55*	7
CCCCOc1cccc(C(=O)Nc2ccc(N3CCN(CC)CC3)cc2)c1	-8	0	7	-51*	-1
CN(CC(=O)Nc1ccccc1Br)c1ncnc2sccc12	-11	0	13	-35*	0
CCOc1ccc(CCNC(=O)C(C)N2C(=O)CC(C)(C)Sc3ccccc32)cc1 (stereo unspecified)	-9	0	38*	-1	16
COc1ccc(/C=C/C(=O)c2ccccc2)cc1Cn1nnc2ccccc21	-2	1	3	-31*	-6
CN(C)CCCN(C(=O)c1ccco1)c1nc(-c2ccc(Cl)cc2)cs1	-6	0	33*	-42*	1
CCCn1c(=N)c(C(=O)NC2CCCC2)cc2c(=O)n3cc(C)ccc3nc21	1	0	2	-9	5
CCOc1ccccc1CNC(=O)C1=C(C)C(=O)OC12CCN(C(C)=O)CC2	-2	0	0	2	1
SMILES	D1 PAM	TRHR agonist	D1 ag	D1 antag	TRHR PAM
COc1ccc(NS(=O)(=O)c2cc(NC(=O)c3cc(=O)c4ccccc4o3)ccc2OC)cc1	-3	0	6	-4	34*
COC(=O)CCCC1=CC2=CC(=O)C(C)(OC(=O)c3cccs3)C(=O)C2=CN1CCCCO (stereo unspecified)	-3	0	5	11	-4
Cc1cc(C)cc(-n2ccnc2SCC(=O)Nc2ccc(C)c(Cl)c2)c1	1	0	3	-40*	1
Cn1cccc1CNC(=S)Nc1ccccc1Cl	-10	0	4	-42*	-10
Cc1ccc(Cl)cc1NC(=S)N(CCCN1CCOCC1)Cc1ccccn1	0	0	0	-74*	14
CCN(CC)CCCNC(=O)c1c(C)oc2ncnc(N3CCOCC3)c12	-2	2	2	10	21
Cc1cc(Cl)ccc1OCC(=O)Nc1ccc2oc(=O)ccc2c1	-11	-1	8	-29	-3
Oc1c(C(c2ccc(F)cc2)N2CCCC2)sc2nc(-c3ccco3)nn12 (stereo unspecified)	-2	0	0	x	-2
Cc1ccc(NC(=O)Cn2c(=O)n(CCC(=O)NCc3ccc4c(c3)OCO4)c(=O)c3sccc32)c(C)c1	0	0	2	-34*	2
Cc1ccc2oc(C(=O)N(Cc3sccc3C)C3CCS(=O)(=O)C3)c(C)c2c1 (stereo unspecified)	2	1	11	6	1
Cc1cc(C)c2nc(N(CCCN(C)C)C(=O)c3ccc4c(c3)CCCC4)sc2c1	14	3	4	25	33*
Cc1ccc(C)c(CSC2=NC(C)(C)Nc3ccccc32)c1	-10	0	0	-83*	6
O=C(NCc1ccccc1Cl)c1ccc(CS(=O)(=O)c2ccccc2)o1	-2	2	15	-14	-5
CC(=O)c1ccc(N2CCN(S(=O)(=O)c3ccc(-c4cc(C(F)(F)F)on4)s3)CC2)cc1	-4	0	1	-31*	2
Cc1ccc(Cc2cnc(NC(=O)C3CCCO3)s2)cc1 (stereo unspecified)	7	0	2	14	-1
CCc1ccc2nc(N3CCC(C(=O)O)CC3)sc2c1	-7	0	0	2	4
COc1ccc(-n2ncc3c(SCC(=O)N4CCN(c5ccccc5OC)CC4)ncnc32)cc1	-8	0	-2	-53*	5
CN1CCN(C2=Cc3ccccc3Sc3cc(F)ccc32)CC1	-9	0	8	-62*	1
Cc1cccc(C)c1NC(=O)c1cccnc1	-7	0	1	12	4
CC(=O)c1ccc(COC(=O)c2cc3ccccc3oc2=O)cc1	-10	0	-1	9	-7
CCCC1(c2ccccc2)NC(=O)N(CC(=O)Nc2cc(S(=O)(=O)N3CCOCC3)ccc2Cl)C1=O (stereo unspecified)	-5	1	7	-30*	-11

Screening data deposited in PubChem by National Center for Advancing Translational Sciences (NCATS).
